Source: the supplement of paper PMC8728848
Many of the other results were omitted from the sample, so the strongest signals are more common in it than they were.

Columns and labels:
Assay in all cases: glycan array binding signal (z-score within array); higher = stronger binding
Conditions in all cases: glycan notation: IUPAC condensed, linker removed
[1] = target: Gal(b1-4)GlcNAc(b1-3)Gal(b1-4)GlcNAc(b1-3)Gal(b1-4)GlcNAc(b1-2)[Gal(b1-4)GlcNAc(b1-3)Gal(b1-4)GlcNAc(b1-3)Gal(b1-4)GlcNAc(b1-6)]Man(a1-6)[Gal(b1-4)GlcNAc(b1-3)Gal(b1-4)GlcNAc(b1-3)Gal(b1-4)GlcNAc(b1-2)Man(a1-3)]Man(b1-4)GlcNAc(b1-4)[Fuc(a1-6)]GlcNAc
In short: (§1)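 From the Consortium for Functional Glycomics database, 3228 arrays were curated, keeping only those whose protein sequence was available. Binding is given as a within-array Z-score averaged across arrays sharing a protein sequence and across linkers. Negative Z-scores can be read as non-binding.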

[2] = target: Gal(b1-4)GlcNAc(b1-3)Gal(b1-4)GlcNAc(b1-3)Gal(b1-4)GlcNAc(b1-3)Gal(b1-4)GlcNAc(b1-3)Gal(b1-4)GlcNAc(b1-2)[Gal(b1-4)GlcNAc(b1-3)Gal(b1-4)GlcNAc(b1-3)Gal(b1-4)GlcNAc(b1-3)Gal(b1-4)GlcNAc(b1-3)Gal(b1-4)GlcNAc(b1-6)]Man(a1-6)[Gal(b1-4)GlcNAc(b1-3)Gal(b1-4)GlcNAc(b1-3)Gal(b1-4)GlcNAc(b1-3)Gal(b1-4)GlcNAc(b1-3)Gal(b1-4)GlcNAc(b1-2)Man(a1-3)]Man(b1-4)GlcNAc(b1-4)[Fuc(a1-6)]GlcNAc
In short: as §1

[3] = target: Gal(b1-4)GlcNAc(b1-3)GalNAc
In short: as §1

[4] = target: Gal(b1-4)GlcNAc(b1-6)[Gal(b1-4)GlcNAc(b1-3)]GalNAc
In short: as §1

Gal3S4S(b1-4)GlcNAc = target: Gal3S4S(b1-4)GlcNAc
In short: as §1

Gal4S(b1-4)GlcNAc = target: Gal4S(b1-4)GlcNAc
In short: as §1

GalNAc(a1-3)GalNAc = target: GalNAc(a1-3)GalNAc
In short: as §1

[5] = target: GalNAc(b1-3)Gal(a1-4)Gal(b1-4)GlcNAc(b1-3)Gal(b1-4)Glc
In short: as §1

GalNAc(b1-3)GalNAc = target: GalNAc(b1-3)GalNAc
In short: as §1

GalNAc(b1-3)GlcNAc = target: GalNAc(b1-3)GlcNAc
In short: as §1

GalNAc3S(b1-4)GlcNAc3S = target: GalNAc3S(b1-4)GlcNAc3S
In short: as §1

[6] = target: GlcNAc(a1-6)Gal(b1-4)GlcNAc
In short: as §1

[7] = target: GlcNAc(b1-3)Gal(b1-4)GlcNAc(b1-2)[GlcNAc(b1-3)Gal(b1-4)GlcNAc(b1-6)]Man(a1-6)[GlcNAc(b1-3)Gal(b1-4)GlcNAc(b1-2)Man(a1-3)]Man(b1-4)GlcNAc(b1-4)GlcNAc
In short: as §1

[8] = target: GlcNAc(b1-3)Gal(b1-4)GlcNAc(b1-3)Gal(b1-4)GlcNAc(b1-3)Gal(b1-4)GlcNAc(b1-2)Man(a1-3)[GlcNAc(b1-3)Gal(b1-4)GlcNAc(b1-3)Gal(b1-4)GlcNAc(b1-3)Gal(b1-4)GlcNAc(b1-2)Man(a1-6)]Man(b1-4)GlcNAc(b1-4)GlcNAc
In short: as §1

[9] = target: GlcNAc(b1-3)[GlcNAc(b1-6)]GalNAc
In short: as §1

Kdn(a2-3)Gal(b1-3)GalNAc = target: Kdn(a2-3)Gal(b1-3)GalNAc
In short: as §1

Kdn(a2-3)Gal(b1-4)Glc = target: Kdn(a2-3)Gal(b1-4)Glc
In short: as §1

[10] = target: Man(a1-3)[Man(a1-6)]Man(a1-6)[Man(a1-3)]Man(b1-4)GlcNAc(b1-4)GlcNAc
In short: as §1

[11] = target: Neu5Ac(a2-3)Gal(b1-3)GalNAc(b1-3)Gal(a1-4)Gal(b1-4)Glc
In short: as §1

[12] = target: Neu5Ac(a2-3)Gal(b1-3)GlcNAc
In short: as §1

[13] = target: Neu5Ac(a2-3)Gal(b1-3)GlcNAc(b1-2)Man
In short: as §1

[14] = target: Neu5Ac(a2-3)Gal(b1-3)GlcNAc(b1-2)Man(a1-3)[GlcNAc(b1-4)][Neu5Ac(a2-3)Gal(b1-3)GlcNAc(b1-2)Man(a1-6)]Man(b1-4)GlcNAc(b1-4)GlcNAc
In short: as §1

[15] = target: Neu5Ac(a2-3)Gal(b1-4)GlcNAc(b1-2)Man(a1-3)[Neu5Ac(a2-3)Gal(b1-4)GlcNAc(b1-2)Man(a1-6)]Man(b1-4)GlcNAc(b1-4)[Fuc(a1-6)]GlcNAc
In short: as §1

[16] = target: Neu5Ac(a2-6)Gal(b1-4)GlcNAc(b1-2)Man(a1-3)[Neu5Ac(a2-6)Gal(b1-4)GlcNAc(b1-2)Man(a1-6)]Man(b1-4)GlcNAc(b1-4)[Fuc(a1-6)]GlcNAc
In short: as §1

[17] = target: Neu5Ac(a2-6)Gal(b1-4)GlcNAc(b1-2)[Neu5Ac(a2-6)Gal(b1-4)GlcNAc(b1-4)]Man(a1-3)[GlcNAc(b1-4)][Neu5Ac(a2-6)Gal(b1-4)GlcNAc(b1-4)Man(a1-6)]Man(b1-4)GlcNAc(b1-4)GlcNAc
In short: as §1

[18] = target: Neu5Ac(a2-6)Gal(b1-4)GlcNAc(b1-3)Gal(b1-4)[Fuc(a1-3)]GlcNAc(b1-3)Gal(b1-4)[Fuc(a1-3)]GlcNAc
In short: as §1

[19] = target: Neu5Ac(a2-6)Gal(b1-4)GlcNAc(b1-3)GalNAc
In short: as §1

[20] = target: Neu5Ac(a2-8)Neu5Ac(a2-3)Gal(b1-3)GalNAc(b1-4)[Neu5Ac(a2-8)Neu5Ac(a2-3)]Gal(b1-4)Glc
In short: as §1

[21] = target: Neu5Gc(a2-8)Neu5Gc(a2-3)Gal(b1-4)GlcNAc
In short: as §1

B1: GS7807G-bfa-506-18-506 (Bacteroides fragilis) (protein)
chain: ASCDKFDEINTDPDATTKVTSSLLATGLLLDITSSSASKSFIYDELLAKQMAWGESMEDYQYNVFGRSGFGGYTTLINAQKMVESVSDDNVNAYDGLAHFIKAYKIFYMSMEMGDLPYEEALQGELGLVRPKYNTQKEVMNFILSDLETAYELFSTAKDFDGDPILGGSISKWKKATTAFQLKVLMHLSKKESDADLKVKERFARIVASGSLMESNEDNLQMKYADKANTVYPFHNTNTKHAGYAMLSTMLIDKFKATGDIRMFYYAKPAKAKLNEGVTADSWDAYIGTDPSLPFEQIEKAYATEQYSGFNARYTDYPSGEPVVRLGYAEQNFILAEAAVRGWISGDASAYYKKAIRAHMEFIASNTPDEEVYHHGHPITEEAIAAFLETPAIQLSGEKEEDIEKILTQRYLASFMQHPYDVYYDYRRTGYPVLPINPATNRNTMNDRLPMRWMYPKSESDYNLEHQNEALERQFGGVDDVNKLMWILQ
Q: Which “glycan array binding signal (z-score)” value [1] does the source give for B1 here?
A: The value was 2.78.

Q: What about the “glycan array binding signal (z-score)” value [2] of the same binder?
A: The value was 4.67.

Q: And the “glycan array binding signal (z-score)” value [3]?
A: The value was -0.443.

Q: What about the “glycan array binding signal (z-score)” value [4] of the same binder?
A: Its value is 1.86.

Q: And the “glycan array binding signal (z-score)” value (Gal3S4S(b1-4)GlcNAc)?
A: Its value is -0.454.

Q: What about the “glycan array binding signal (z-score)” value (Gal4S(b1-4)GlcNAc) of the same binder?
A: The value was -0.273.

Q: And the “glycan array binding signal (z-score)” value (GalNAc(a1-3)GalNAc)?
A: Its value is -0.209.

Q: And the “glycan array binding signal (z-score)” value [5]?
A: Its value is -0.567.

Q: And the “glycan array binding signal (z-score)” value (GalNAc(b1-3)GalNAc)?
A: The value was -0.744.

Q: And the “glycan array binding signal (z-score)” value (GalNAc(b1-3)GlcNAc)?
A: The value was 0.616.

Q: What about the “glycan array binding signal (z-score)” value (GalNAc3S(b1-4)GlcNAc3S) of the same binder?
A: The value was -0.726.

Q: And the “glycan array binding signal (z-score)” value [6]?
A: Its value is -0.271.

Q: What about the “glycan array binding signal (z-score)” value [7] of the same binder?
A: Its value is 0.698.

Q: And the “glycan array binding signal (z-score)” value [8]?
A: Its value is 0.543.

Q: And the “glycan array binding signal (z-score)” value [9]?
A: The value was -0.871.

Q: What about the “glycan array binding signal (z-score)” value (Kdn(a2-3)Gal(b1-3)GalNAc) of the same binder?
A: Its value is -0.399.

Q: And the “glycan array binding signal (z-score)” value (Kdn(a2-3)Gal(b1-4)Glc)?
A: The value was -0.306.

Q: What about the “glycan array binding signal (z-score)” value [10] of the same binder?
A: The value was 3.61.

Q: And the “glycan array binding signal (z-score)” value [11]?
A: Its value is -0.786.

Q: And the “glycan array binding signal (z-score)” value [12]?
A: Its value is -0.636.

Q: And the “glycan array binding signal (z-score)” value [13]?
A: Its value is 2.81.

Q: What about the “glycan array binding signal (z-score)” value [14] of the same binder?
A: The value was -0.528.

Q: What about the “glycan array binding signal (z-score)” value [15] of the same binder?
A: Its value is -0.269.

Q: And the “glycan array binding signal (z-score)” value [16]?
A: The value was 4.41.

Q: What about the “glycan array binding signal (z-score)” value [17] of the same binder?
A: Its value is -0.864.

Q: What about the “glycan array binding signal (z-score)” value [18] of the same binder?
A: The value was -0.153.

Q: What about the “glycan array binding signal (z-score)” value [19] of the same binder?
A: The value was 2.85.

Q: And the “glycan array binding signal (z-score)” value [20]?
A: Its value is 0.197.

Q: And the “glycan array binding signal (z-score)” value [21]?
A: Its value is -0.712.
